Where “and” joins values, the source holds several entries; their conditions need not be identical. Equal entries are not always repeated. Results filed as inconclusive are left out. A call without a number means that no potency is given here. Calls of active or inactive are those of the source. Calls come from the whole dose curve; as a rule, active = well fitted cell-killing curve with a large enough effect in the repeat runs; inconclusive = weak or mixed curves, or effect the other way; inactive = flat fitted curve, though single readings scatter.
Potency is the fitted concentration of half-maximal effect.

A short description of the experiment: qHTS assay to identify small molecule antagonists of the constitutive androstane receptor (CAR) signaling pathway - cell viability counter screen (AID 1224837). Note: nearly all actives have a fitted effect of over 45% in size. The following applies: HepG2-CYP2B6-hCAR viability, CellTiter-Fluor, 23 h, co-treated with 50 nM CITCO; series mostly up to 92.4 µM. From the text: National Center for Advancing Translational Sciences [NCATS]
NIH Chemical Genomics Center [NCGC]
U.S. Environmental Protection Agency [EPA]
National Institutes of Environmental Health Sciences [NIEHS]
National Toxicology Program [NTP]
U.S. Food and Drug Administration [FDA]
The constitutive androstane receptor (CAR) is a nuclear receptor which regulates multiple drug metabolizing enzymes (DMEs) and transporters. Activating CAR will generally increase the transcription and subsequent translation of CYP2B6 and CYP3A4. These two DMEs represent about 50% of the drug metabolizing potential in the body. When CAR is deactivated, the metabolizing potential in the body will decrease, subsequently increasing the toxicity in the body or lowering the therapeutic potential of a pro-drug. Recently, there have also been studies performed indicating CARs role in energy metabolism and cancer therapy. Therefore, inhibiting CARs activity could have a potential effect on diabetes and cancer. Identifying environmental toxins and compounds which modulate CAR, through the use of the Tox21 10K compound collection, will be an important step in determining the toxicity and potential therapeutic effects these factors will have on the human body. To differentiate true CAR antagonists from cytotoxic substances, the assay is multiplexed with a cell viability assay.
Tox21 Assay Protocol Summary:
A double-stable (hCAR and CYP2B6-2.2kb) transfected cell line, derived from human hepatoma (HepG2) cells, was utilized for the duration of the quantitative high-throughput screens. The HepG2-CYP2B6-hCAR cells were dispensed at 2500 cells/4 uL/well in 1536-well white solid bottom plates using a Multidrop Combi. After the assay plates were incubated at 37 C/5% CO2 for 4 hrs, 23 nL of compounds at 15 concentrations (from 5-48 columns) or positive control (from 1 to 4 columns) were transferred to the assay plates using a Pintool station. One uL of CITCO (final concentration = 50 nM) was added, using a Flying Reagent Dispenser, inside each well. After a 23 hr incubation period at 37 C/5% CO2, 1 uL of CellTiter-Fluor reagent was added into each well of the assay plates using a Flying Reagent Dispenser. The fluorescence intensity in the plates was then measured using a ViewLux plate reader.
Regarding `CCCCCCCCCCCCCCCl`, the Potency result is “inactive”. The same measure, in the same setting: the result for `CC(C)(C)c1ccc(CCOc2ncnc3ccccc23)cc1` reads “inactive”. In the case of `OCCCl`, the Potency result is “inactive”.

Regarding `CON(C)C(=O)Nc1ccc(Cl)cc1`, the Potency entry is “inactive”. Regarding `CC(C)(C)CC(C)(C)c1ccc(O)cc1`, the Potency result is “inactive”. The same measure, in the same setting: in the case of `CCCCCCCCP(=O)(O)O` it was “inactive”; in that of `CCN(C(C)=O)c1cccc(-c2ccnc3c(C#N)cnn23)c1`, “inactive”. Still for that read-out and setting: in the case of `CCC1(CCC(C)C)C(=O)NC(=O)NC1=O` it was “inactive”; in that of `CN1CC[C@]23c4c5ccc(O)c4O[C@H]2[C@@H](O)C=C[C@H]3[C@H]1C5`, “inactive”.

On to `C[C@H]1O[C@H](OC2[C@@H](O)[C@@H](O)C(O)[C@H](O)[C@H]2O)[C@@H](N)C[C@@H]1N=C(N)C(=O)O` (stereo not given in full), for which the Potency result is “inactive”. The same measure, in the same setting: the result for `CC(O)CN1CCN(CC(=O)[O-])CCN(CC(=O)[O-])CCN(CC(=O)[O-])CC1.[Gd+3]` (stereo not given) reads “inactive”; that for `Cc1ccccc1`, “inactive”. Regarding `C[N+]1(CCC(C(N)=O)(c2ccccc2)c2ccccc2)CCCCC1`, the Potency entry was “inactive”. On the same count and under the same terms, in the case of `C[N+]1(CCF)[C@@H]2CC[C@H]1CC(OC(=O)C(O)(c1ccccc1)c1ccccc1)C2` (stereo not given in full) it was “inactive”; in that of `CCOC(=O)c1cn2nc(OP(=S)(OCC)OCC)cc2nc1C`, “inactive”. As to `CC(Cc1ccccc1)NCc1ccccc1Cl` (stereo not given), the Potency result is “inactive”. As for `C=C(Cl)Cl`, the Potency entry is “inactive”. With `CCCCCCCCCCCCN=C(N)N`, the activity change, negative = cytotoxicity was -5.88% [at 3.26 µM] (inactive). As to `Cc1nc(N(C)C)nc(OC(=O)N(C)C)c1C`, the Potency entry was “inactive”.

With `C=CC(C)(CCC=C(C)C)OC(=O)c1ccccc1N` (stereo not given), the Potency result is “inactive”.

Regarding `CNC(=O)Oc1cccc(N=CN(C)C)c1`, the Potency entry was “inactive”.

For the molecule `C1CS1`, the Potency result was “inactive”. Still for that read-out and setting: the result for `CC1(C)CC(=O)CC(C)(C)N1[O]` reads “inactive”; that for `CC[N+]1(C)CCCC(OC(=O)C(O)(c2ccccc2)c2ccccc2)C1` (stereo not given), “inactive”. For `COC1=CC(=O)O[C@@H](/C=C/c2ccc3c(c2)OCO3)C1`, the Potency result is “inactive”.

Take `COc1cc(CC#N)cc(OC)c1OC`: the Potency result was “inactive”. For the molecule `CCCN(CCC)C(=O)Cc1c(-c2ccc(Cl)cc2)nc2ccc(Cl)cn12`, the Potency result was “inactive”. For `CN1C(=O)CN=C(c2ccccc2)c2cc([N+](=O)[O-])ccc21`, the Potency entry is “inactive”. Same read-out and setting: the result for `N#CC(C#N)=Cc1ccc(O)c(O)c1` reads “inactive”.

Turning to `CCSCc1ccccc1OC(=O)NC`, the Potency entry was “inactive”.

As for `CC(C)c1ccc(OP(=O)(Oc2ccc(C(C)C)cc2)Oc2ccc(C(C)C)cc2)cc1`, the Potency result was “inactive”.

Consider `COC(=O)Cc1ccccc1`, for which the Potency entry is “inactive”. On the same count and under the same terms, the result for `C[CH2][Hg][S]c1ccccc1C(=O)O` reads 12.2 µM (active) and 7.5 µM (active); that for `Clc1ccc(Cl)c(Cl)c1`, “inactive”. On to `CC(C)[C@@H](C(=O)O[C@@H](C#N)c1cccc(Oc2ccccc2)c1)c1ccc(Cl)cc1`, for which the Potency result is “inactive”.

With `Cc1nc2ccccc2c(=O)n1-c1ccccc1Cl`, the Potency is 16.9 µM (active). Take `CC(Oc1cccc(Cl)c1)C(=O)O` (stereo not given): the Potency result was “inactive”. On to `c1ccc2c(c1)-c1cccc3cccc-2c13`, for which the Potency result was “inactive”. Still for that read-out and setting: the result for `O=C(Cc1ccccc1)c1ccccc1` reads “inactive”; that for `O=[N+]([O-])O[C@H]1CO[C@H]2[C@@H]1OC[C@H]2O[N+](=O)[O-]`, “inactive”.

The values above are taken from PubChem BioAssay (Tox21).
